Test results as given in PubChem BioAssay (Tox21).
Records with an inconclusive call do not appear. The source made the active and inactive calls. Calls come from the whole dose curve; as a rule, active = well fitted curve in the direction sought with a large enough effect in the repeat runs; inconclusive = weak or mixed curves; inactive = no such curve, though single readings can be large; an effect the other way counts as inactive or inconclusive.

Tests used:
[1] = qHTS RealTime-Glo MT Cell Viability Assay in HepG2 cells - 40 hour (AID 1224870); note: nearly all actives have a fitted effect of over 50% in size
Procedure, shortened: (§1)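 HepG2 cells (600/well) mixed with RealTime-Glo MT reagent, settled 5 h at 37 C/5% CO2 before compound addition. Nonlytic NanoLuc luminescence from viable-cell prosubstrate reduction read repeatedly during 40 h treatment at 37 C.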

[2] = A CellTox Green Cytotoxicity Assay to monitor cytotoxicity in HEK293 cells - 40 hour (AID 1224871); note: nearly all actives have a fitted effect of over 45% in size
Procedure, shortened: (§2)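 Nonlytic real-time cytotoxicity: HEK293 + CellTox Green reagent plated, 5 h preincubation, pintool compound addition (23 nL in DMSO), 37 C for 40 h, fluorescence measured at successive time points.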

[3] = qHTS RealTime-Glo MT Cell Viability Assay in HEK293 cells - 16 hour (AID 1224872); note: top concentration of the series differs between compounds; nearly all actives have a fitted effect of over 50% in size
Procedure, shortened: (§3)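 Nonlytic real-time viability readout: viable cells convert prosubstrate to NanoLuc substrate, giving luminescence proportional to live cell number. HEK293, 600 cells/well, compound added after 5 h, continuous culture at 37 C.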

[4] = qHTS RealTime-Glo MT Cell Viability Assay in HEK293 cells - 40 hour (AID 1224874); conditions: RealTime-Glo luminescence; max response: stronger effect = lower value; note: nearly all actives have a fitted effect of over 50% in size
Procedure, shortened: (§4)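 Cells were seeded together with NanoLuc luciferase and a prosubstrate that viable cells reduce to a luciferase substrate. After a 5 h incubation at 37 C/5% CO2, compounds were added and luminescence was measured repeatedly during 40 h of treatment.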

[5] = A CellTox Green Cytotoxicity Assay to monitor cytotoxicity in HEK293 cells - 24 hour (AID 1224875); note: series mostly up to about 77 µM; nearly all actives have a fitted effect of over 45% in size
Procedure, shortened: as §2

[6] = A CellTox Green Cytotoxicity Assay to monitor cytotoxicity in HepG2 cells - 16 hour (AID 1224876); note: nearly all actives have a fitted effect of over 45% in size
Procedure, shortened: (§5)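 Read-out is fluorescence of a cyanine dye excluded from live cells that stains DNA of dead HepG2 cells, with signal proportional to cytotoxicity. Plates were read at 0, 8, 16, 24, 32 and 40 h after compound addition.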

[7] = qHTS RealTime-Glo MT Cell Viability Assay in HepG2 cells - 32 hour (AID 1224877); note: nearly all actives have a fitted effect of over 55% in size
Procedure, shortened: (§6)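 Luminescence read-out: viable HepG2 cells reduce a prosubstrate to a NanoLuc substrate, giving a signal proportional to live cell number. Reads taken at 0, 8, 16, 24, 32 and 40 h of compound exposure at 37 C.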

[8] = A CellTox Green Cytotoxicity Assay to monitor cytotoxicity in HepG2 cells - 24 hour (AID 1224878); note: nearly all actives have a fitted effect of over 45% in size
Procedure, shortened: as §5

[9] = A CellTox Green Cytotoxicity Assay to monitor cytotoxicity in HepG2 cells - 40 hour (AID 1224879); note: nearly all actives have a fitted effect of over 40% in size
Procedure, shortened: as §5

[10] = qHTS RealTime-Glo MT Cell Viability Assay in HEK293 cells - 0 hour (AID 1224880)
Procedure, shortened: as §4

[11] = A CellTox Green Cytotoxicity Assay to monitor cytotoxicity in HEK293 cells - 32 hour (AID 1224881); note: nearly all actives have a fitted effect of over 40% in size
Procedure, shortened: as §2

[12] = A CellTox Green Cytotoxicity Assay to monitor cytotoxicity in HepG2 cells - 0 hour (AID 1224882); note: nearly all actives have a fitted effect of over 35% in size
Procedure, shortened: as §5

[13] = A CellTox Green Cytotoxicity Assay to monitor cytotoxicity in HepG2 cells - 32 hour (AID 1224883); note: nearly all actives have a fitted effect of over 50% in size
Procedure, shortened: as §5

[14] = A CellTox Green Cytotoxicity Assay to monitor cytotoxicity in HEK293 cells - 8 hour (AID 1224884); note: nearly all actives have a fitted effect of over 35% in size
Procedure, shortened: as §2

[15] = qHTS RealTime-Glo MT Cell Viability Assay in HepG2 cells - 16 hour (AID 1224885); note: nearly all actives have a fitted effect of over 50% in size
Procedure, shortened: as §6

[16] = qHTS RealTime-Glo MT Cell Viability Assay in HEK293 cells - 24 hour (AID 1224886)
Procedure, shortened: as §3

[17] = qHTS RealTime-Glo MT Cell Viability Assay in HEK293 cells - 8 hour (AID 1224887)
Procedure, shortened: as §4

[18] = A CellTox Green Cytotoxicity Assay to monitor cytotoxicity in HEK293 cells - 16 hour (AID 1224888); note: nearly all actives have a fitted effect of over 35% in size
Procedure, shortened: as §2

[19] = qHTS RealTime-Glo MT Cell Viability Assay in HepG2 cells - 0 hour (AID 1224889); note: nearly all actives have a fitted effect of over 50% in size
Procedure, shortened: as §6

[20] = qHTS RealTime-Glo MT Cell Viability Assay in HepG2 cells - 8 hour (AID 1224873); note: nearly all actives have a fitted effect of over 55% in size
Procedure, shortened: as §1
% is set by controls: 0 for no effect and ±100 for the full control effect.

O=C(O)c1cc(C(=O)O)c(C(=O)O)cc1C(=O)O
inactive: Potency [1] | Potency [2] | Potency [3] | max response [4] 0.796% | Potency [5] | Potency [6] | Potency [7] | Potency [8] | Potency [9] | Potency [10] | Potency [11] | Potency [12] | Potency [13] | Potency [14] | outcome [15] | Potency [16] | Potency [17] | Potency [18] | Potency [19]

CCCCCCC/C=C/C=O
inactive: Potency [1] | Potency [2] | Potency [3] | max response [4] 6.61% | Potency [5] | Potency [6] | Potency [7] | Potency [8] | Potency [9] | Potency [10] | Potency [11] | Potency [13] | outcome [15] | Potency [17] | Potency [19]

c1ccc(-c2ccc(-c3ccccc3)cc2)cc1
inactive: activity change, negative = cytotoxic [1] 3.84% [at 15.8 µM] | cytotoxicity increase [2] -4.32% [at 15.8 µM] | activity change, negative = cytotoxicity [3] 0.695% [at 15.8 µM] | viability change, negative = cytotoxic [20] 0.239% [at 15.8 µM] | activity change [5] -5.55% [at 15.8 µM, stronger effect = higher value] | cytotoxicity increase [6] -3.4% [at 15.8 µM] | activity change, negative = cytotoxic [7] 2.08% [at 15.8 µM] | cytotoxicity [8] -1.79% [at 15.8 µM] | activity change, negative = cytotoxicity [10] 1.15% [at 15.8 µM] | cytotoxicity increase [11] -3.83% [at 15.8 µM] | cytotoxicity [12] 0.432% [at 15.8 µM] | cytotoxicity increase [13] 2.09% [at 15.8 µM] | activity change, negative = cytotoxic [15] 0.423% [at 15.8 µM] | activity change, negative = cytotoxicity [16] 0.629% [at 15.8 µM] | activity change, negative = cytotoxicity [17] 0.793% [at 15.8 µM] | activity change [18] -4.6% [at 15.8 µM, stronger effect = higher value] | activity change, negative = cytotoxicity [19] -2.66% [at 15.8 µM]

CC/C=C/CCO
inactive: Potency [1] | Potency [2] | Potency [3] | max response [4] -11.5% | Potency [5] | Potency [6] | Potency [7] | Potency [8] | Potency [9] | Potency [10] | Potency [12] | Potency [13] | Potency [14] | outcome [15] | Potency [17] | Potency [18] | Potency [19]

COc1ccc(/C=C/S(=O)(=O)NC(=O)c2ccc(C)cc2Cl)cc1
inactive: Potency [1] | Potency [2] | Potency [3] | max response [4] -7.95% | Potency [5] | Potency [6] | Potency [7] | Potency [8] | Potency [9] | Potency [10] | Potency [11] | Potency [12] | Potency [13] | Potency [14] | outcome [15] | Potency [16] | Potency [17] | Potency [18] | Potency [19]

Cc1ccccc1CCO
inactive: Potency [1] | Potency [2] | Potency [3] | max response [4] 5.71% | Potency [5] | Potency [6] | Potency [7] | Potency [8] | Potency [9] | Potency [10] | Potency [11] | Potency [12] | Potency [13] | Potency [14] | outcome [15] | Potency [16] | Potency [17] | Potency [19]

Cc1cc(C)n(CO)n1
inactive: Potency [1] | Potency [2] | Potency [3] | max response [4] 1.2% | Potency [5] | Potency [6] | Potency [7] | Potency [8] | Potency [10] | Potency [11] | Potency [12] | Potency [13] | Potency [14] | outcome [15] | Potency [16] | Potency [17] | Potency [18] | Potency [19]
